Data reported in PubChem BioAssay (NCATS).
Records with an inconclusive call do not appear. Values without a mark were called inactive. Calls follow the shape of the dose curve; as a rule, active = well fitted cell-killing curve with a large enough effect; inconclusive = small, poorly fitted or top-dose-only effect, or effect the other way; inactive = flat fitted curve, though single readings scatter.

The compounds below were run on Tov112D (assay: Primary qHTS to identify gynecologic anti-cancer compounds using libraries of approved drugs and bioactive compounds (AID 1345084; also: nearly all actives have a fitted effect of over 55% in size)). Settings: Gynecologic cancer cell panel viability, ATPlite luminescence, 48 h; series mostly up to 57.5 µM; activity change, negative = cytotoxicity: at the top concentration.
Summary of the method: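 Five-point cytotoxicity, 48 h drug exposure at 37 C, 5% CO2, on cells seeded 16 h beforehand. ATP content read by ATPlite luminescence.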
% is scaled to controls: 0 for no effect and ±100 for the full control effect.

SMILES	activity change, negative = cytotoxicity
C[C@@H]1O[C@@H](O[C@H]2[C@H](OC(=O)[C@]34CCC(C)(C)C[C@H]3C3=CCC5[C@@]6(C)C[C@H](O)[C@H](O[C@@H]7O[C@H](CO)[C@@H](O)[C@H](O)[C@H]7O)[C@@](C)(CO)C6[C@H](O)C[C@@]5(C)[C@]3(C)CC4)OC[C@H](O)[C@@H]2O)[C@H](O)[C@H](O)[C@H]1O[C@@H]1OC[C@@H](O)[C@H](O[C@@H]2OC[C@](O)(CO)[C@H]2O)[C@H]1O (stereo partly specified)	7.29% [at 6.55 µM]
CC(=O)OC1C(O)CC2(C)C(CCC(C)C23Cc2c(O)cc(CO)c(C=O)c2O3)C1(C)C (stereo unspecified)	-14.8% [at 25.3 µM]
C/C(=C\CCC(C)CCO)C(=O)OC1(C)CCC2C(C(=O)O)=COC(OC3OC(CO)C(O)C(O)C3O)C21 (stereo unspecified)	13.4% [at 25.3 µM]
NC1(C(=O)NC(CCO)c2ccc(Cl)cc2)CCN(c2ncnc3[nH]ccc23)CC1 (stereo unspecified)	-4%
CCC(C)/C=C(C)/C=C/c1cc2c(cn1)C(=O)C(C)(OC(C)=O)C(O)=C2Cl (stereo unspecified)	9.21% [at 38.5 µM]
CC(O)/C=C/C1(O)C(C)C(O[C@@H]2O[C@H](CO)[C@@H](O)[C@H](O)[C@H]2O)C(O)CC1(C)C (stereo partly specified)	-3.95% [at 25.3 µM]
COC(=O)C12CCC(C)C(C)C1C1=CCC3C4(C)CCC(OC(C)=O)C(C)(C)C4CCC3(C)C1(C)CC2 (stereo unspecified)	2.42% [at 25.3 µM]
C=C1C(=O)O[C@H](CCC)[C@H]1C(=O)O	3.67%
CCOc1cc(CC(=O)NC(CC(C)C)c2ccccc2N2CCCCC2)ccc1C(=O)O (stereo unspecified)	0.574%
COC1=CC(=O)CC(C)C12Oc1cc(OC)cc(O)c1C2=O (stereo unspecified)	1.22%
O=C1CCC(=O)N(O)CCCCCNC(=O)CCC(=O)N(O)CCOCCNC(=O)CCC(=O)N(O)CCCCCN1	-15% [at 25.3 µM]
